From the supplement of paper PMC3724861
Many of the other results were omitted from the sample, so hits are more common in it than they were. How many sequences the whole screen found active is unknown. A number with no mark means an inactive call.

Tested on: T1, Caupolican (Caup) homeodomain DNA-binding domain
T1 sequence: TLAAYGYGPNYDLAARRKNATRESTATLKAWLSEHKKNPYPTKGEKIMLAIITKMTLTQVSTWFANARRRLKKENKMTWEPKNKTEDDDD
Assay: PBM E-score (8-mer, recovered from the published 9-mer minima) (E-score (dimensionless, -0.5 to 0.5)); Drosophila protein; higher = stronger relative binding preference, active = 0.31 or more
In short: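 Caup's homeodomain DNA-binding domain (residues 214-303) was produced by in vitro transcription and translation and applied at 100 nM to custom-designed protein binding microarrays. Each value is an enrichment score giving relative binding preference for a short DNA word; higher means stronger. Published 9-mer scores were the minimum of their two constituent 8-mer scores, and the 8-mer values were recovered from those minima. A cutoff of 0.31 marks candidate binding sequences.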

Row | Sequence | PBM E-score
1 | AGCATATA | 0.119
2 | GTTACAAC | 0.303
3 | ACTACAGG | 0.199
4 | AGACATAA | 0.217
5 | GATCTAGA | -0.0194
6 | ACAAATGA | 0.154
7 | CCTGTTCA | 0.15
8 | ATGTCATC | 0.306
9 | ATGCCGGC | -0.134
10 | GGACTCCA | -0.13
11 | ATGACAAT | 0.274
12 | TACTTTAA | 0.115
13 | ACAAGCAA | 0.341 (active)
14 | ACATGTCA | 0.461 (active)
15 | CCTACATC | 0.144
16 | AGCCATTC | -0.0817
17 | GATGTAGC | 0.166
18 | ATCACAAC | 0.212
19 | GTCTTGAA | 0.0106
20 | ACATGGAT | 0.374 (active)
21 | CCTTAAGG | -0.154
22 | GACCTCTA | -0.142
23 | CGTCGACA | 0.116
24 | GACAAACA | 0.312 (active)

Row | Sequence | PBM E-score
25 | GAGCACAC | 0.00424
26 | AGTACAGA | 0.138
27 | ACGTAACG | 0.0522
28 | CGAACAAA | 0.157
29 | AGTAACAC | 0.24
30 | CCATGTGC | -0.0035
31 | GCATGTAA | 0.409 (active)
32 | ATACATAT | 0.344 (active)
33 | AACTATTC | 0.0523
34 | AACCAGGA | 0.0369
35 | AGACATTA | 0.201
36 | AGAGTCGG | -0.0944
37 | GAAAGGTA | 0.0535
38 | CGTCATAA | 0.081
39 | AAAACCGG | -0.0173
40 | ACATCGCT | 0.178
41 | AAACATAG | 0.267
42 | AGTTCTGG | -0.0428
43 | ATGTTCGA | 0.34 (active)
44 | AGTACACC | 0.265
45 | ATGCAATA | 0.197
46 | AGTTTTGA | 0.0657
47 | TCAGTTAA | 0.0667
48 | ATACACAT | 0.311 (active)

Row | Sequence | PBM E-score
49 | GTTATTTA | 0.201
50 | CAGAACAG | 0.0845
51 | TAGTGTGA | 0.108
52 | CTCATAAG | 0.0492
53 | GAATCCCC | -0.127
54 | CCATCAGA | -0.105
55 | AGTATACT | 0.163
56 | AAGAACAT | 0.357 (active)
57 | CTCTGTAC | 0.137
58 | AACAACTA | ≥ 0.319 (active)
59 | CGACAAGA | 0.317 (active)
60 | AACCACAC | 0.0803
61 | GAGATGGA | -0.0584
62 | ATAGCCAT | 0.0738
63 | AAGTAGTC | 0.159
64 | ATGTATGA | 0.352 (active)
65 | CGATCAAA | -0.00998
66 | GTTAGTAA | 0.177
67 | TGAACACA | 0.309
68 | ATCTCCCC | -0.153
69 | AGTAAACA | 0.235
70 | CTGTTCAC | 0.147
71 | CTAGGGCC | -0.235
72 | ATGTTCAA | 0.327 (active)

Row | Sequence | PBM E-score
73 | CATTACAG | 0.226
74 | CACACGTG | 0.148
75 | GTGTAACA | 0.397 (active)
76 | CAACATAC | 0.302
77 | GCAGAAGA | -0.113
78 | TTATCAAA | 0.109
79 | AATTAACA | 0.326 (active)
80 | CACCCGAA | -0.0428
81 | CTTGTTAC | 0.365 (active)
82 | CCCTTACA | 0.152
83 | CACAAACC | -0.0236
84 | CAACAATG | 0.323 (active)
85 | GCAGTACA | 0.196
86 | ATCCTCCG | -0.0647
87 | GGATGTTA | 0.204
88 | AACGATGT | 0.35 (active)
89 | CCTGTCTA | 0.0989
90 | ATGTCACC | 0.279
91 | CTACATCC | 0.189
92 | ACTATGTC | 0.302
93 | ACTTTTCG | 0.0288
94 | ACACATGC | 0.236
95 | ACGCAACA | 0.215
96 | GAGCTCTA | -0.0532

Row | Sequence | PBM E-score
97 | AACAAATA | 0.287
98 | GTACAACA | 0.429 (active)
99 | GGCAAGTA | 0.101
100 | GCCCTAAC | -0.104
101 | AGCACTAA | -0.00029
102 | AAAGTTTG | 0.0257
103 | CCGACGCG | -0.167
104 | AGTTGTCC | 0.235
105 | CCTCTGGA | -0.169
106 | TACATACA | 0.415 (active)
107 | GCTGTACC | 0.0813
108 | GTGAACAC | 0.256
109 | ACGCATAT | 0.103
110 | AAGTAAAG | -0.0403
111 | ATTAACAG | 0.146
112 | GCTTCTGA | -0.0992
113 | AGGTAATA | 0.0994
114 | ATAGACAC | 0.259
115 | GCAAGTCC | -0.0418
116 | AATCCCCC | -0.256
117 | ACCATGAA | 0.0242
118 | GGTAACAA | 0.316 (active)
119 | AAACAATG | 0.256
120 | CGACATGA | 0.395 (active)

Row | Sequence | PBM E-score
121 | CATGTCGG | 0.357 (active)
122 | AATTTGGA | 0.0747
123 | AGCGAGGG | -0.182
124 | CTTGAACC | 0.00592
125 | GTGTTACA | 0.381 (active)
126 | ATACATGG | 0.422 (active)
127 | ACACGGTA | 0.327 (active)
128 | GGTGTTAA | 0.18
129 | ATATAGCC | 0.0657
130 | ACTACAAC | 0.363 (active)
131 | CCCCTTCG | -0.25
132 | ATCTGATG | 0.072
133 | CTACAACA | 0.332 (active)
134 | GTTTCAAA | 0.0987
135 | CGTTTCCC | -0.165
136 | GATGCCTA | 0.0242
137 | CGCTTGAA | 0.0019
138 | CATTGACA | 0.217
139 | CGTGTCGA | 0.281
140 | CCATATGG | -0.073
141 | AATGTTGG | 0.115
142 | CTTCCGCA | -0.0665
143 | GTATAAAA | 0.116
144 | CATTACAC | 0.311 (active)

Row | Sequence | PBM E-score
145 | CAAATGTA | 0.294
146 | ATTGTCCG | 0.122
147 | ACAAGCAC | 0.246
148 | AAGGGTTC | -0.134
149 | CCTGTCAG | 0.115
150 | AGGTGTTG | 0.125
151 | ATAACCGC | 0.0257
152 | ACTGTAAA | 0.154
153 | AACACATT | 0.264
154 | ATAAACAG | 0.147
155 | CGATTCAG | -0.0377
156 | CAGTTAGA | -0.0838
157 | CTCACGAA | 0.0184
158 | AGTGTAAA | 0.13
159 | CTCTAAAG | -0.0918
160 | TCTGTTCA | 0.0822
161 | AGGTTACC | -0.0352
162 | ATACGATA | 0.186
163 | AACACACA | ≥ 0.313 (active)
164 | CAGTTCAA | -0.0476
165 | ACAAACCG | 0.0217
166 | CATTTCTA | 0.102
167 | TATCGTAA | 0.114
168 | CACATGTG | 0.18

Row | Sequence | PBM E-score
169 | ACATCATC | 0.251
170 | AAACAACT | 0.246
171 | GAGGTACA | 0.326 (active)
172 | GTGTCAGA | 0.245
173 | GCACATAA | 0.0651
174 | GACATACC | 0.169
175 | TAACACGA | 0.323 (active)
176 | ATACAACA | 0.373 (active)
177 | ACTTGTTC | 0.33 (active)
178 | ATGTCAGA | 0.336 (active)
179 | TATGTCAA | ≥ 0.359 (active)
180 | ACCCGCAT | 0.00073
181 | GCCATGCC | -0.149
182 | GCGTAATA | 0.076
183 | TACACGGA | 0.375 (active)
184 | CCCACTAG | -0.195
185 | TCTGTAAA | 0.0832
186 | GTATAAGA | 0.112
187 | TGCAAAAA | 0.0586
188 | AACAAGCG | 0.237
189 | GTATGTTA | 0.321 (active)
190 | GGTCAACA | 0.159
191 | GAGTGTAC | 0.121
192 | AAAGTACA | 0.276

Row | Sequence | PBM E-score
193 | CATGTGCA | 0.119
194 | CCAATGTC | 0.0611
195 | CTTCCAGC | -0.248
196 | AGCACGCC | -0.187
197 | CAGTTAAG | 0.0884
198 | AACACAAA | 0.207
199 | ATGTATTC | 0.222
200 | ACTCTGCG | -0.03
201 | CCCGTGTA | 0.25
202 | TCATGAGA | 0.0179
203 | GACATGAA | 0.318 (active)
204 | CGCTAGAC | -0.0864
205 | AGTTGGGC | -0.15
206 | ATCTGTTG | 0.128
207 | ACTTCTCA | 0.00621
208 | ACTGAGTC | -0.0541
209 | TGATGTAA | 0.36 (active)
210 | AACATGTA | ≥ 0.48 (active)
211 | GCTTGTAA | 0.384 (active)
212 | ATATGGTC | 0.105
213 | GACTCAAC | 0.0307
214 | ACCGTGTA | 0.359 (active)
215 | TACACGCA | 0.29
216 | AACACGTT | 0.292

Row | Sequence | PBM E-score
217 | ATTAAACA | 0.271
218 | AAGATTGC | -0.00712
219 | GCCCCGGC | -0.316
220 | ATATGACC | 0.021
221 | ACGTGTTG | 0.347 (active)
222 | ATCAGCTC | 0.00528
223 | GGTACATA | 0.282
224 | CAAGCTAG | -0.0491
225 | ACAACAAC | 0.36 (active)
226 | GACAAGGA | 0.314 (active)
227 | CATCTCAG | -0.0232
228 | ATGTCGAA | 0.291
229 | CTCGTGTC | 0.26
230 | ATGCATGC | 0.107
231 | GCCACGTA | -0.0264
